In PubChem BioAssay (Tox21):
Inconclusive results are not listed. Active and inactive are the calls of the source. Unless noted, calls follow the shape of the dose curve; as a rule, active = well fitted curve in the direction sought with a large enough effect in the repeat runs; inconclusive = weak or mixed curves; inactive = no such curve, though single readings can be large; an effect the other way counts as inactive or inconclusive.

Legend:
[1] = target: Progesterone receptor (Homo sapiens) (UniProt P06401); experiment: qHTS assay to identify small molecule antagonists of the progesterone receptor (PR) signaling pathway (AID 1346795; active = well fitted inhibition curve with a large enough effect in the signal ratio in the repeat runs, not every such curve was filed as active; the % refers to the signal ratio)
Outline: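 HEK293T PR-UAS-bla reporter cells in charcoal-stripped serum (2%) received compound after a 6 hr settling period, followed by R5020 agonist at 1 nM final; 16 hr incubation preceded the FRET substrate step and fluorescence measurement.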

[2] = qHTS assay to identify small molecule antagonists of the progesterone receptor (PR) signaling pathway - cell viability counter screen (AID 1346798); also: series mostly up to about 92 µM; nearly all actives have a fitted effect of over 50% in size
Outline: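 Same-well multiplex: after 16 hr at 37C with compound and R5020 stimulation, HEK293T cells carrying a UAS-bla reporter received LiveBLAzer substrate (2 hr RT), then CellTiter-Glo (30 min RT) for luminescent viability.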

[3] = qHTS assay to identify small molecule antagonists of the TGF-beta/Smad signaling pathway - cell viability counter screen (AID 1346824); also: nearly all actives have a fitted effect of over 50% in size
Outline: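 Cytotoxicity counter-screen run in the same wells as the beta-lactamase Smad reporter read: CellTiter-Glo luminescence after 30 min at room temperature. HEK 293T SBE-bla cells had 5 hr compound exposure at 37 C with TGF-beta1 (0.25 ng/mL stock).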

[4] = qHTS assay to identify small molecule agonists of the TGF-beta/Smad signaling pathway - cell viability counter screen (AID 1346829); also: top concentration of the series differs between compounds; nearly all actives have a fitted effect of over 45% in size
Outline: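 Compound-treated SBE-bla HEK 293T cells (5 hr, 37 C) were assessed for viability with CellTiter-Glo in parallel with the reporter read.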

[5] = qHTS assay to identify small molecule agonists of the TGF-beta/Smad signaling pathway (AID 1346859; active = well fitted activation curve with a large enough effect in the signal ratio in the repeat runs, not every such curve was filed as active; the % refers to the signal ratio; also: series mostly up to about 77 µM)
Outline: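 Smad-responsive beta-lactamase reporter cells (HEK 293T) received compounds from DMSO stocks after overnight attachment, were incubated 5 hr, then treated 2 hr with FRET substrate before dual-emission fluorescence measurement (405 nm excitation).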

[6] = target: Thyrotropin-releasing hormone receptor (Homo sapiens) (UniProt P34981); experiment: qHTS assay to identify small molecule antagonists of the thyrotropin-releasing hormone receptor (TRHR) signaling pathway (AID 1346877; active = well fitted inhibition curve with a large enough effect in the repeat runs, not every such curve was filed as active; also: series mostly up to about 51 µM)
Outline: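 Antagonist mode: after a 5 min room-temperature compound exposure, cells were stimulated with 1 nM (final) TRH. Dye-loaded TRHR-HEK293 cells were used, and calcium-dependent fluorescence was followed for 3 min, with 15-point titrations run in triplicate.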

[7] = target: Thyrotropin-releasing hormone receptor (Homo sapiens) (UniProt P34981); experiment: qHTS assay to identify small molecule agonists of the thyrotropin-releasing hormone receptor (TRHR) signaling pathway (AID 1346891; calls by dose curve;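 also: HEK293 cells expressing TRHR with calcium dye readout; series mostly up to about 58 µM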)
Outline: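 Agonist-mode calcium mobilisation screen: TRHR-transfected HEK293 cells cultured overnight (18 h), dye-loaded for 2 h at 37 °C, exposed to compounds, and monitored by fluorescence for 3 min.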

[8] = Human pregnane X receptor (PXR) small molecule agonists, qHTS cell viability counter screen (AID 1346977); also: nearly all actives have a fitted effect of over 50% in size
Outline: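 Measures live-cell protease fluorescence (CellTiter-Fluor) in PXR-Luc HepG2 cells treated 24hr with compounds at 37C. Cells had 5hr to attach before pin transfer of DMSO solutions.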

[9] = Caspase-3/7 induction in HepG2 cells by small molecules, qHTS assay (AID 1346978); also: nearly all actives have a fitted effect of over 15% in size
Outline: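 Caspase-3/7 induction was measured by Caspase-Glo 3/7 luminescence (30 min, room temperature) after a 17 hr compound exposure of wild-type HepG2 cells seeded at 2,000 per well and pre-incubated 5 hr.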

[10] = qHTS assay to identify small molecule agonists of the progesterone receptor (PR) signaling pathway - cell viability counter screen (AID 1346799; calls by dose curve; also: nearly all actives have a fitted effect of over 45% in size)
Outline: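 Counter screen for cytotoxicity: compound-treated PR-UAS-bla HEK293T cells (16 hr, 37C, 5% CO2) were assayed with CellTiter-Glo, luminescence measured after 30 min at room temperature.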
% is scaled to controls: 0 for no effect and ±100 for the full control effect.

Chain of Progesterone receptor (Homo sapiens) (P06401 whole entry, looked up): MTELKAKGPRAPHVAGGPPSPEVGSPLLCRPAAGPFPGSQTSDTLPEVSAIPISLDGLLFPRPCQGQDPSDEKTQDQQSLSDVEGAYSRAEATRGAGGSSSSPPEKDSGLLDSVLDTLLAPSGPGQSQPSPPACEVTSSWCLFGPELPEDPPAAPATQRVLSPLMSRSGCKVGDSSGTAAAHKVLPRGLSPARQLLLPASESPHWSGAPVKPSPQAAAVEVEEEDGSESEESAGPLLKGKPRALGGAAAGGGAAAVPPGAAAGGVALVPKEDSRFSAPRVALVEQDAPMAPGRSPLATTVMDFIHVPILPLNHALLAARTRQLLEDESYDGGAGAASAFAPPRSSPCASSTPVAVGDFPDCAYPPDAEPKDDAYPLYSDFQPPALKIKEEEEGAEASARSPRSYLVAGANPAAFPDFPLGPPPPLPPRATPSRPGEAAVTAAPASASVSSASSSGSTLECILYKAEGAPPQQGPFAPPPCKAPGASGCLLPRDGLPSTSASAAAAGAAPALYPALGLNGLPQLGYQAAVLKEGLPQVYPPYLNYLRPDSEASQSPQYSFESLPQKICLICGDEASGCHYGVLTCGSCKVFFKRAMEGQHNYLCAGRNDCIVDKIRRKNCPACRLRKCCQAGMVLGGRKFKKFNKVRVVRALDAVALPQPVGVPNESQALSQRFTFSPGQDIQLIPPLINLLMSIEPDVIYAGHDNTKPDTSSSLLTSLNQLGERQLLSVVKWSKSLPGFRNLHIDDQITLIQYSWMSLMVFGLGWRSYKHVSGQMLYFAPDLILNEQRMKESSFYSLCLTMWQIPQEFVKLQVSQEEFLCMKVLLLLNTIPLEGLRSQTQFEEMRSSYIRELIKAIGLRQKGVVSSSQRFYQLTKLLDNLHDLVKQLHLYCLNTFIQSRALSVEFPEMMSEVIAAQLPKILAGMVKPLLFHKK
Chain of Thyrotropin-releasing hormone receptor (Homo sapiens) (P34981 whole entry, looked up): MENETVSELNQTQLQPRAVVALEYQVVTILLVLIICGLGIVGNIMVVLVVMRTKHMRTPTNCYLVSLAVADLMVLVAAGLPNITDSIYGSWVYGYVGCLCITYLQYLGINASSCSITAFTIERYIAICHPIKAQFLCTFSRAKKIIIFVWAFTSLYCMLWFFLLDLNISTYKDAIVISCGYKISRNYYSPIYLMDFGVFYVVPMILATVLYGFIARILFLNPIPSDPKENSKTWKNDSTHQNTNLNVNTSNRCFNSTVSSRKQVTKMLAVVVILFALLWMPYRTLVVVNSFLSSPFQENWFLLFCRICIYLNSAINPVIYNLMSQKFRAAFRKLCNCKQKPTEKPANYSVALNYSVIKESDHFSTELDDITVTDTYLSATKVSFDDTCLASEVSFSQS

Cc1ccc(-c2ncc(Cl)cc2-c2ccc(S(C)(=O)=O)cc2)cn1
inactive: Potency [1] | Potency [2] | outcome [3] | outcome [4] | outcome [5] | outcome [6] | Potency [7] | Potency [8] | outcome [9]

c1coc(CNc2ncnc3nc[nH]c23)c1
inactive: Potency [1] | Potency [2] | outcome [3] | outcome [5] | outcome [6] | Potency [7]

CC(C)CC(C)(N)C#N (stereo unspecified)
inactive: Potency [1] | Potency [10] | outcome [3] | outcome [4] | outcome [5] | outcome [6] | Potency [7] | Potency [8] | outcome [9]

Nc1ccn([C@@H]2O[C@H](CO)[C@@H](O)[C@@H]2O)c(=O)n1
inactive: Potency [1] | outcome [3] | outcome [4] | outcome [5] | outcome [6] | Potency [7] | Potency [8] | outcome [9]

C[N+]1(CC2COC(c3ccccc3)(c3ccccc3)O2)CCCCC1 (stereo unspecified)
inactive: activity change, negative = inhibition [1] 3.69% [at 18.9 µM] | activity change, negative = cytotoxicity [10] -1.98% [at 19 µM] | viability change, negative = cytotoxic [3] 7.39% [at 15.8 µM] | activity change, negative = cytotoxicity [4] -19% [at 15.8 µM] | activation [5] 1.32% [at 15.8 µM] | activity, negative = inhibition [6] 1.31% [at 10.5 µM] | activation [7] 10.8% [at 11.8 µM] | activity change, negative = cytotoxicity [8] -0.185% [at 19 µM] | caspase activation [9] -0.482% [at 19 µM]

CCCOC(=O)CC
inactive: Potency [1] | Potency [2] | outcome [3] | outcome [4] | outcome [5] | outcome [6] | Potency [7] | Potency [8] | outcome [9]

CCC1C(=O)OCC1Cc1cncn1C (stereo unspecified)
inactive: Potency [1] | Potency [2] | outcome [3] | outcome [4] | outcome [5] | outcome [6] | Potency [7] | Potency [8] | outcome [9]

O=C(O)CC(C(=O)O)S(=O)(=O)O (stereo unspecified)
inactive: Potency [1] | Potency [10] | outcome [3] | outcome [4] | outcome [5] | outcome [6] | Potency [7] | Potency [8] | outcome [9]

O=[N+]([O-])c1ccc(/C=N\O)o1
inactive: Potency [1] | Potency [2] | outcome [3] | outcome [4] | outcome [5] | outcome [6] | Potency [7] | Potency [8] | outcome [9]

CC(N)C12CC3CC(CC(C3)C1)C2 (stereo unspecified)
inactive: Potency [1] | Potency [2] | outcome [3] | outcome [4] | outcome [5] | outcome [6] | Potency [7] | Potency [8] | outcome [9]

Cc1ccc(C(=O)Nc2ccc(S(=O)(=O)O)c3cc(S(=O)(=O)O)cc(S(=O)(=O)O)c23)cc1NC(=O)c1cccc(NC(=O)Nc2cccc(C(=O)Nc3cc(C(=O)Nc4ccc(S(=O)(=O)O)c5cc(S(=O)(=O)O)cc(S(=O)(=O)O)c45)ccc3C)c2)c1
inactive: Potency [1] | Potency [2] | outcome [3] | outcome [4] | outcome [5] | outcome [6] | Potency [7] | outcome [9]

NO
inactive: Potency [2] | Potency [10] | outcome [3] | outcome [4] | outcome [5] | Potency [8]

CC(C)(C)c1ccc(-c2ccc(C(C)(C)C)cc2)cc1
inactive: Potency [2] | Potency [10] | outcome [3] | outcome [5] | outcome [6] | Potency [7] | Potency [8] | outcome [9]

O=S(=O)(O)c1cccc2ccccc12
inactive: Potency [2] | Potency [10] | outcome [3] | outcome [4] | outcome [5] | outcome [6] | Potency [7] | outcome [9]

Nc1ccn([C@@H]2O[C@H](CO)[C@@H](O)C2O)c(=O)n1 (stereo partly specified)
inactive: Potency [2] | Potency [10] | outcome [3] | outcome [4] | outcome [5] | outcome [6] | Potency [7] | outcome [9]

CCCC(=O)O[C@]1(C(=O)CC)CC[C@H]2[C@@H]3CCC4=CC(=O)CC[C@]4(C)[C@H]3[C@@H](O)C[C@@]21C
inactive: Potency [2] | Potency [10] | outcome [3] | outcome [4] | outcome [5] | outcome [6] | Potency [7] | Potency [8] | outcome [9]

CCCCCC(C)N (stereo unspecified)
inactive: Potency [2] | Potency [10] | outcome [3] | outcome [4] | outcome [5] | outcome [6] | Potency [7] | outcome [9]
